In PubChem BioAssay (NCI) one finds growth data, which are given here for six molecules.

Among the test systems are NCI-H23 lung; NCI-H226 lung; NCI-H322M lung; HOP-62 NSCLC; NCI-H460 lung; HOP-92 NSCLC; NCI-H522 lung; A549/ATCC NSCLC; 786-0 renal; DU-145 prostate; K-562 leukemia; MALME-3M melanoma; MDA-MB-231 breast; RXF 393 renal; SF-268 CNS; SF-295 CNS; SF-539 CNS; UACC-257 melanoma; M14 melanoma.
Common to all, as to test: NCI-60 one-dose screen, 48 h (100 = growth as untreated, 0 = no growth, -100 = all killed)
Holding throughout (conditions): 10 µM unless noted

About 83,000 compounds went through this panel and 20% of them were active in at least one assay; those are over-represented in the sample as a whole.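 The endpoint reported here, percent growth, reads 100 for growth as untreated, 0 for no net growth and -100 for all cells dead.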 A number with no mark means an inactive call. Active and inactive are the calls of the source. Rule for the calls: active = growth percent below 10; inactive = the rest.

In the case of `CCOc1ccc(-c2nc3ccc(-c4nc5ccc(N6CCN(C)CC6)cc5[nH]4)cc3[nH]2)cc1OCC`, the growth is -7.66% (active) in the experiment with NCI-H23 lung; -8.92% (active) with NCI-H226 lung; 42.1% with NCI-H322M lung; 16.7% with HOP-62 NSCLC; 17.2% in the experiment on NCI-H460 lung; 48.8% in the experiment with HOP-92 NSCLC. Also, the growth in the experiment with NCI-H522 lung is -18.2% (active); with A549/ATCC NSCLC it was 79.2%; with 786-0 renal, 22.3%; in the experiment with DU-145 prostate, 11.1%; with K-562 leukemia it was 12.8%; in the experiment on MALME-3M melanoma, -34.7% (active). Further, the growth is 19.4% with MDA-MB-231 breast; -37.8% (active) in the experiment on RXF 393 renal; 19.3% in the experiment on SF-268 CNS; 27.2% in the experiment with SF-295 CNS; -42.7% (active) in the experiment on SF-539 CNS; 6.87% (active) in the experiment with UACC-257 melanoma. In addition, the growth in the experiment on M14 melanoma is 10%.

In the case of `COc1ccc(/C(C)=C(\c2ccc(Cl)cc2)c2ccc(OCCN3CCCCC3)cc2)cc1F`, the growth with NCI-H23 lung is 48.1%; with NCI-H226 lung, 77%; in the experiment with NCI-H322M lung, 76.1%; in the experiment with HOP-62 NSCLC it was 16.8%; in the experiment on NCI-H460 lung, 7.34% (active); in the experiment with HOP-92 NSCLC, 59.6%. In addition, the growth with NCI-H522 lung is 65.5%; with A549/ATCC NSCLC, 53%; in the experiment with 786-0 renal it was 2.47% (active); in the experiment with DU-145 prostate, 63.3%; in the experiment with K-562 leukemia it was 1.56% (active); in the experiment on MALME-3M melanoma, -27.2% (active). For the same molecule, the growth in the experiment with MDA-MB-231 breast was 49.5%; in the experiment with SF-268 CNS, 63.5%; with SF-295 CNS it was -19.7% (active); in the experiment on SF-539 CNS, 4.69% (active); in the experiment with UACC-257 melanoma it was 24.6%.

`COc1cc(/C=C/c2nc(Nc3ccc(S(=O)(=O)Nc4cc(C)on4)cc3)c3ccccc3n2)ccc1O`: the growth with NCI-H23 lung is 74.3%; in the experiment on NCI-H226 lung, 85.8%; with NCI-H322M lung it was 87.8%; in the experiment on HOP-62 NSCLC, 78.8%; in the experiment with NCI-H460 lung, 65.5%; in the experiment with HOP-92 NSCLC it was 83.9%. Further, the growth in the experiment on NCI-H522 lung was 42.4%; in the experiment with A549/ATCC NSCLC it was 75.3%; in the experiment with 786-0 renal, 94.4%; in the experiment on DU-145 prostate it was 92.2%; in the experiment with K-562 leukemia it was 17.8%; in the experiment with MALME-3M melanoma, 62.6%. Also, the growth with MDA-MB-231 breast is 62.8%; in the experiment with SF-268 CNS, 76.1%; in the experiment with SF-295 CNS, 70.8%; with SF-539 CNS, 61.9%; with UACC-257 melanoma it was 83.2%.

With `Cc1cc(=O)c2cc3nc(-c4cccnc4)oc3c(Br)c2o1`, the growth with NCI-H23 lung is 90%; in the experiment on NCI-H226 lung, 116%; in the experiment with NCI-H322M lung, 109%; in the experiment with HOP-62 NSCLC, 101%; in the experiment on NCI-H460 lung, 104%; with HOP-92 NSCLC it was 92%. Further, the growth in the experiment with NCI-H522 lung is 62.9%; with A549/ATCC NSCLC, 97.2%; in the experiment on 786-0 renal, 96.8%; in the experiment on DU-145 prostate, 119%; in the experiment on K-562 leukemia, 84%; in the experiment on MALME-3M melanoma, 98.7%. Moreover, the growth with MDA-MB-231 breast is 111%; in the experiment on SF-268 CNS, 107%; in the experiment on SF-295 CNS, 120%; in the experiment on SF-539 CNS it was 106%; in the experiment with UACC-257 melanoma, 106%; in the experiment with M14 melanoma it was 98.8%.

Turning to `Cc1cc(N(CCCNc2ccnc3cc(Cl)ccc23)Cc2ccccn2)nc(N2CCCC2)n1`, the growth in the experiment on NCI-H23 lung is 78.3%; with NCI-H226 lung it was 89.6%; with NCI-H322M lung, 75.9%; in the experiment on HOP-62 NSCLC, 68.4%; with NCI-H460 lung it was 66.4%; in the experiment on HOP-92 NSCLC, 59.7%. The growth with NCI-H522 lung was 88%; with A549/ATCC NSCLC, 70.8%; in the experiment with 786-0 renal, 73.5%; in the experiment with DU-145 prostate, 91.2%; with K-562 leukemia, 9.27% (active); in the experiment with MALME-3M melanoma, 70.9%. Besides, the growth is 56.2% in the experiment on MDA-MB-231 breast; 54.9% in the experiment with RXF 393 renal; 67.3% in the experiment with SF-268 CNS; 75.5% in the experiment on SF-295 CNS; 52.3% with SF-539 CNS; 81.6% with UACC-257 melanoma. For the same molecule, in the experiment with M14 melanoma, the growth is 93.7%.

`NS(=O)(=O)Oc1ccc(-c2sc3cc(O)ccc3c2C(=O)c2ccc(OCCN3CCCCC3)cc2)cc1`: the growth in the experiment with NCI-H23 lung is 88%; with NCI-H226 lung, 79%; in the experiment on NCI-H322M lung, 90.6%; in the experiment on HOP-62 NSCLC it was 67%; with NCI-H460 lung, 20.3%; in the experiment on HOP-92 NSCLC, 60.4%. Further, the growth with NCI-H522 lung was 65.8%; in the experiment on A549/ATCC NSCLC, 33.4%; in the experiment on 786-0 renal it was 71.6%; in the experiment with DU-145 prostate, 51.2%; in the experiment with K-562 leukemia, 14.1%; with MALME-3M melanoma, 63.7%. The growth in the experiment with MDA-MB-231 breast is 72%; in the experiment with RXF 393 renal, 66.8%; with SF-268 CNS, 68.4%; in the experiment with SF-295 CNS it was 48.1%; in the experiment with SF-539 CNS, 62.8%; in the experiment on UACC-257 melanoma it was -44.2% (active). The growth with M14 melanoma was -17% (active).
